From PubChem BioAssay
Most compounds without a hit are left out; they make up all but 5.7% or so of the library.
Gal4-VP16 FLuc: inhibits Gal4-VP16 luciferase reporter, ROR gamma counter-screen | 3.5% of 310,000 active | Potency, µM (titrated, usually from 53.6 µM), without a hit: at the top dose activity, negative = inhibition, actives largely listed as inhibitors | Drosophila S2 Gal4-VP16 UAS-luciferase, luminescence, 20 h;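 note: Gal4-VP16 expression switched on by copper sulfate through the metallothionein promoter; nearly all actives have a fitted effect of over 50% in size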
B2AR arrestin: agonists driving beta-arrestin recruitment to human beta2-adrenergic receptor; beta-arrestin recruitment to beta2AR, cell-based reporter; Potency, µM (series often up to 46.1 µM), for the others: top-dose activation, most hits filed as activators; 0.02% of 330,000 active; AID 492947;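 note: 0% = DMSO controls and full agonism = EC100 isoproterenol or metaproterenol; nearly all actives have a fitted effect of over 65% in size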
NPSR antagonist: neuropeptide S receptor (human) antagonism, cAMP. Q6W5P4. CHO-NPSR cells, cAMP TR-FRET, antagonist mode. Potency, µM (doses to about 38.3 µM), for the others: at the top dose activity change, negative = inhibition, hits mostly inhibitors. 1% of 220,000 active. AID 1461; note: nearly all actives have a fitted effect of over 50% in size
Target sequence (Q6W5P4 whole entry, looked up): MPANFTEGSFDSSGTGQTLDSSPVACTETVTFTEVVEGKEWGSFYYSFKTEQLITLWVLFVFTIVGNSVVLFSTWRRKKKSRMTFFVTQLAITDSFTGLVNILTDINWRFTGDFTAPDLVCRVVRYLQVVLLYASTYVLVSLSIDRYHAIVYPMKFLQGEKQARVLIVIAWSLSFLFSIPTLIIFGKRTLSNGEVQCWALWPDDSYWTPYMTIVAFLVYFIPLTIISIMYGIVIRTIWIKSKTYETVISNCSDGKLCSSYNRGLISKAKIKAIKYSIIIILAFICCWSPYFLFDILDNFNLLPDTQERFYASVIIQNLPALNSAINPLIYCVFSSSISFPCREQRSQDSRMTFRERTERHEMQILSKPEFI
RORgamma inh: blocks mouse ROR gamma transcriptional activity. AID 2551. Drosophila S2 Gal4-RORgamma UAS-luciferase reporter, 20 h. 5.4% of 310,000 active. Potency, µM (titrated, usually from 53.6 µM), for the others: at the top dose activity change, negative = inhibition, hits mostly inhibitors; note: nearly all actives have a fitted effect of over 60% in size
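Drosophila Schneider cells stably carrying a metallothionein-driven Gal4 DBD–ROR gamma fusion and a UAS-Photinus luciferase reporter were exposed to compound for 1 hr, then induced with copper sulfate (700 uM final) for 20 hr at ambient temperature before luminescence reading.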
* hit, by the source's call; ! = not active in a repeat; [ ] = remark or other dose. Calls come from the whole dose curve; as a rule, active = well fitted curve in the direction sought with a large enough effect; inconclusive = small, poorly fitted or top-dose-only effect, or another doubt; inactive = no such curve, though single readings can be large; an effect the other way counts as inactive or inconclusive. Unless noted, % is set by controls: 0 for no effect and ±100 for the full control effect; potency is the fitted concentration of half-maximal effect.

`O=C(O)/C=C/C(=O)Nc1ccccc1C(=O)OCC(=O)c1ccc2c(c1)OCCO2` gave Gal4-VP16 FLuc 8.9µM*, B2AR arrestin 0%, NPSR antagonist -29% and RORgamma inh 7.9µM*.
CNC(=S)Nc1cccc(C(C)=O)c1 was read as Gal4-VP16 FLuc 0%, B2AR arrestin 0%, NPSR antagonist 15% and RORgamma inh -14%.
For C=CCn1c(=O)c2c(nc(-n3nc(C)cc3C)n2C)n(C)c1=O the results were Gal4-VP16 FLuc -4%, B2AR arrestin 0% and RORgamma inh -33%.
Screening COc1ccc2c3c(c(=O)oc2c1)C1O[C@](c2ccsc2)(Cc2cc(C#N)ccc21)O3 returned Gal4-VP16 FLuc -25%[10 µM], B2AR arrestin -1%[9.22 µM] and RORgamma inh 10%[10 µM].
Screening CCN1C(=O)N(CC)C2C1N(CO)C(=O)N2CO (stereo unspecified) returned Gal4-VP16 FLuc -16%, B2AR arrestin 0%, NPSR antagonist 13% and RORgamma inh -4%.
`COc1ccccc1CNCC(O)(c1ccc(F)cc1)c1ccc(F)cc1` gave Gal4-VP16 FLuc -6%, B2AR arrestin 0% and RORgamma inh 23%.
`CC1=C(C(=O)OCc2ccccc2)C(c2ccc([N+](=O)[O-])cc2)NC(=O)N1CCCCCC(=O)O` (stereo unspecified) gave Gal4-VP16 FLuc 18%, B2AR arrestin -1%, NPSR antagonist -29% and RORgamma inh 10µM*.
Screening CCOC(=O)N1CCN(c2ccncc2S(=O)(=O)N2CCCCC2)CC1 returned Gal4-VP16 FLuc 1%, B2AR arrestin -1% and RORgamma inh 10%.
Cc1cccc(NC(=O)CSc2nc(-c3ccccc3)c(C#N)c(=O)[nH]2)c1C was read as Gal4-VP16 FLuc -14%, B2AR arrestin 0%, NPSR antagonist 1%[46.1 µM] and RORgamma inh 45%.
`c1ccc(-n2nnc3c(N4CCOCC4)ncnc32)cc1` gave Gal4-VP16 FLuc inconclusive, B2AR arrestin 0%, NPSR antagonist -16%[46.1 µM] and RORgamma inh 8.9µM*.
For O=C(Oc1c(CN2CCOCC2)cc(Cl)c2cccnc12)c1cccs1 the results were Gal4-VP16 FLuc 1µM*, B2AR arrestin 9%, NPSR antagonist inconclusive and RORgamma inh 1.4µM*.
Screening COc1ccc(C2=NN(C(N)=S)C(c3ccco3)C2)cc1 (stereo unspecified) returned Gal4-VP16 FLuc inconclusive, B2AR arrestin -1%, NPSR antagonist -26% and RORgamma inh 10µM*.
`O=S(=O)(NC1c2cccc3cccc(c23)C1Sc1ncccn1)c1ccccc1` (stereo unspecified) gave Gal4-VP16 FLuc -4%, B2AR arrestin 0%, NPSR antagonist -25% and RORgamma inh -22%.
`COc1ncc2nc(-c3ccc(F)cc3)c(=O)n(C3CC3)c2n1` gave Gal4-VP16 FLuc -8% and RORgamma inh -25%.
Screening OCC1(CO)COC(C(Cl)(Cl)Cl)OC1 returned Gal4-VP16 FLuc -4% and RORgamma inh -1%.
Cc1cccc(NC(=O)COc2coc(CN3CCN(c4ccccc4)CC3)cc2=O)c1C was read as B2AR arrestin 0%.
For O=c1oc2ccccc2cc1-c1cn2ccccc2n1 the results were Gal4-VP16 FLuc 2.2µM*, B2AR arrestin -1%, NPSR antagonist 12% and RORgamma inh 1µM*.
Screening C=CCNC(=S)NNC(=O)c1ccccc1 returned Gal4-VP16 FLuc inconclusive, B2AR arrestin 0%, NPSR antagonist 4%[46.1 µM] and RORgamma inh inconclusive.
For c1ccc(-c2cn3nc4c(nc3n2)CCCC4)cc1 the results were Gal4-VP16 FLuc inconclusive, B2AR arrestin 0%, NPSR antagonist -9%[46.1 µM] and RORgamma inh 5µM*.
`CCc1c(-c2n[nH]c(=S)n2Cc2ccccc2)csc1C` gave Gal4-VP16 FLuc 7.9µM*, B2AR arrestin 0%, NPSR antagonist 13% and RORgamma inh 2.2µM*.
Screening Cc1noc(C)c1COc1ccccc1C(=O)NCc1ccco1 returned B2AR arrestin 0%.
O=C(O)C1(c2ccccc2)CCN(S(=O)(=O)c2ccc(Br)cc2)CC1 was read as Gal4-VP16 FLuc -4%, B2AR arrestin -1% and RORgamma inh 7%.
Screening O=C(NC(=S)NCc1ccc(F)cc1)c1ccccc1 returned Gal4-VP16 FLuc inconclusive, B2AR arrestin 0%, NPSR antagonist -28% and RORgamma inh 5µM*.
O=C(O)CCCC/C=C(\c1ccccc1)c1cccnc1 was read as Gal4-VP16 FLuc -1% and RORgamma inh -15%.
For O=C(CNc1cccc2ccccc12)N/N=C/c1ccc[nH]1 the results were Gal4-VP16 FLuc 14µM*, B2AR arrestin 0%, NPSR antagonist 11% and RORgamma inh 5µM*.
c1ccc(OCCOc2ccccc2-c2nnco2)cc1 was read as Gal4-VP16 FLuc 0%, B2AR arrestin 0%, NPSR antagonist 0%[46.1 µM] and RORgamma inh 3%.
Screening c1ccc(OCCSc2nnc3sc4ccccc4n23)cc1 returned Gal4-VP16 FLuc 11µM*, B2AR arrestin 0%, NPSR antagonist -19%[46.1 µM] and RORgamma inh 11µM*.
`O=C(N/N=C/c1cc([N+](=O)[O-])ccc1O)NC12CC3CC(CC(C3)C1)C2` gave Gal4-VP16 FLuc inconclusive, B2AR arrestin -1%, NPSR antagonist inconclusive and RORgamma inh 3.5µM*.
For Cc1nc(C(=O)N2CCC(n3nccc3NC(=O)Nc3ccccc3Cl)CC2)cs1 the results were Gal4-VP16 FLuc 0%, B2AR arrestin 0% and RORgamma inh -1%.
COc1cc(N)c(Cl)cc1C(=O)N[C@H]1CCN(CCCOc2ccc(F)cc2)C[C@@H]1OC was read as Gal4-VP16 FLuc 13% and RORgamma inh 36%.
For C=CCn1c(C(C)C)nc2ccccc21 the results were Gal4-VP16 FLuc -5%[10 µM], B2AR arrestin 0%, NPSR antagonist 10% and RORgamma inh 11µM*.
`O=C1NC2(CCCCC2)N=C1c1ccc(Br)cc1` gave Gal4-VP16 FLuc inconclusive, B2AR arrestin 0%, NPSR antagonist -11%[46.1 µM] and RORgamma inh 13µM*.
For CCOc1ccccc1CNC(=O)c1ccc(NC(=O)C2=CSCCO2)cc1 the results were Gal4-VP16 FLuc 23%, B2AR arrestin 0% and RORgamma inh inconclusive.
`O=Nc1c(O)n(Cc2ccc(Cl)cc2)c2ccccc12` gave Gal4-VP16 FLuc 11µM*, B2AR arrestin 0%, NPSR antagonist -19%[46.1 µM] and RORgamma inh inconclusive.
For CCN(CC)CCn1c(NCc2cccc(OC)c2)nc2ccccc21 the results were Gal4-VP16 FLuc -8%, B2AR arrestin 1%, NPSR antagonist 11%[46.1 µM] and RORgamma inh 5.6µM*.
Screening Cc1ccc(-c2csc(N3CCC[C@@H]3C(=O)NCCn3c(C(F)(F)F)nc4ccccc43)n2)cc1 returned Gal4-VP16 FLuc -14%, B2AR arrestin -1% and RORgamma inh -32%.
For COc1cccc(-c2nnc(NC(=O)C3CCCCC3)o2)c1 the results were Gal4-VP16 FLuc 11µM*, B2AR arrestin 0%, NPSR antagonist 3%[46.1 µM] and RORgamma inh 3.5µM*.
